Results on 9 molecules are retold here after PubChem BioAssay (NCI).

About 79,000 compounds went through this panel and 15% of them were active in at least one assay; those are over-represented in the sample as a whole. Unmarked numbers belong to inactive results. The source made the active and inactive calls. Rule as the data show it: active = growth inhibition above about 70%; inactive = the rest.

Test [1] in a line: NCI Yeast Anticancer Drug Screen. Data for the rad50 strain (AID 155).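 Also: 0% = growth of vehicle-only cultures of the same strain.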 The following applies: S. cerevisiae rad50 strain growth inhibition, hits give high values. Summed up: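 Cells are treated with compound, grown, and their growth is then scored against vehicle-only cultures of the same repair-deficient yeast strain.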
The nature of test [2]: NCI Yeast Anticancer Drug Screen. Data for the mec2-1 strain (AID 157). The following applies: S. cerevisiae mec2-1 strain, hits give high values. Summed up: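 Strain: mec2-1 (DNA repair/cell cycle alteration). Compound exposure, then growth measured; inhibition expressed relative to vehicle.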
Test [3] in a line: NCI Yeast Anticancer Drug Screen. Data for the sgs1 mgt1 strain (AID 161).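 Also: 0% = growth of cultures given vehicle only.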 The note with it: S. cerevisiae sgs1 mgt1 strain, hits give high values. Summed up:
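Read-out: growth inhibition vs vehicle controls. Cells: mutant yeast strain deficient in DNA damage repair.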

Test [4] can be described thus: NCI Yeast Anticancer Drug Screen. Data for the cln2 rad14 strain (AID 165).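 Also: 0% = growth equal to vehicle treated cultures.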 The note with it: S. cerevisiae cln2 rad14 strain, hits give high values. Summed up: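 Compounds are applied to the cln2 rad14 yeast strain, and growth is then compared with that of vehicle-treated cultures to give inhibition.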
Test [5] can be described thus: NCI Yeast Anticancer Drug Screen. Data for the bub3 strain (AID 167). The following applies: S. cerevisiae bub3 mutant strain, hits give high values. Summed up:
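Part of a panel of yeast mutants defective in DNA damage repair or cell cycle regulation. Each strain is grown with compound, and inhibition is calculated relative to solvent-treated cultures.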

The nature of test [6]: NCI Yeast Anticancer Drug Screen. Data for the mlh1 rad18 strain (AID 175). The note with it: S. cerevisiae mlh1 rad18 strain growth inhibition, hits give high values. In outline:
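Read-out is yeast growth inhibition, calculated against vehicle-only controls. The compound was applied to a strain engineered with DNA damage repair alterations.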

[7] abbreviates: at 5.0 µM (retest, dose inferred, filed as 0.5).
Setting [8] is: at 50.0 µM (retest, dose inferred, filed as 5.0).

Regarding `COc1ccc2nc3cc(Cl)ccc3c(NCCC[N+](C)(C)CCCCCCCCCCCCCCCC[N+](C)(C)CCCNc3c4ccc(Cl)cc4nc4ccc(OC)cc34)c2c1`, the growth inhibition in test [1] (setting [7]) is 85% (active); in test [1] (setting [8]), 99% (active); in test [1] (at 50.0 µM) it was 49.2%; in test [2] (setting [7]), 76% (active); in test [2] (setting [8]) it was 99% (active); in test [2] (at 50.0 µM), 43.6%. Besides, the growth inhibition was 77% (active) in test [3] (setting [7]); 98% (active) in test [3] (setting [8]); 40.4% in test [3] (at 50.0 µM); 76% (active) in test [4] (setting [7]); 98% (active) in test [4] (setting [8]); 76.6% (active) in test [4] (at 50.0 µM). In addition, the growth inhibition in test [5] (setting [7]) was 85% (active); in test [5] (setting [8]), 99% (active); in test [5] (at 50.0 µM), 47.2%; in test [6] (setting [7]), 92% (active); in test [6] (setting [8]), 99% (active); in test [6] (at 50.0 µM) it was 97.8% (active).
For `COc1ccc2c(c1)CCC1OC(c3cccnc3)OC21` (configuration not stated), the growth inhibition is -1% in test [1] (setting [7]); 18% in test [1] (setting [8]); 65.8% in test [1] (at 50.0 µM); -19% in test [2] (setting [7]); -4% in test [2] (setting [8]); 36.9% in test [2] (at 50.0 µM). For the same molecule, the growth inhibition in test [3] (setting [7]) is -3%; in test [3] (setting [8]), 8%; in test [3] (at 50.0 µM) it was 75.8% (active); in test [4] (setting [7]), -5%; in test [4] (setting [8]), 11%; in test [4] (at 50.0 µM), 55%. The growth inhibition in test [5] (setting [7]) was 10%; in test [5] (setting [8]), 25%; in test [5] (at 50.0 µM) it was 30.6%; in test [6] (setting [7]), -10%; in test [6] (setting [8]) it was -15%; in test [6] (at 50.0 µM), 70.9% (active).
As for `CC(C)=CC[P+](CCCCCC[P+](CC=C(C)C)(c1ccccc1)c1ccccc1)(c1ccccc1)c1ccccc1`, the growth inhibition in test [1] (setting [7]) is -4%; in test [1] (setting [8]), 9%; in test [1] (at 50.0 µM) it was 31.6%; in test [2] (setting [7]) it was -1%; in test [2] (setting [8]) it was 9%; in test [2] (at 50.0 µM), 40.8%. In addition, the growth inhibition is -3% in test [3] (setting [7]); 27% in test [3] (setting [8]); 59.5% in test [3] (at 50.0 µM); -5% in test [4] (setting [7]); 16% in test [4] (setting [8]); 4.75% in test [4] (at 50.0 µM). Further, the growth inhibition in test [5] (setting [7]) is -3%; in test [5] (setting [8]) it was 15%; in test [5] (at 50.0 µM) it was 48.3%; in test [6] (setting [7]) it was -1%; in test [6] (setting [8]), 27%; in test [6] (at 50.0 µM), 89.2% (active).
In the case of `O=C1/C(=C/c2ccccc2)CN(C(=O)CCN2CCCC2)C/C1=C\c1ccccc1`, the growth inhibition in test [1] (setting [7]) was 5%; in test [1] (setting [8]), 83% (active); in test [1] (at 50.0 µM) it was 91.8% (active); in test [2] (setting [7]), 10%; in test [2] (setting [8]), 86% (active); in test [2] (at 50.0 µM), 90.5% (active). The growth inhibition is 99% (active) in test [3] (setting [7]); 96% (active) in test [3] (setting [8]); 91.3% (active) in test [3] (at 50.0 µM); 99% (active) in test [4] (setting [7]); 96% (active) in test [4] (setting [8]); 89.7% (active) in test [4] (at 50.0 µM). In addition, the growth inhibition is 99% (active) in test [5] (setting [7]); 96% (active) in test [5] (setting [8]); 92.2% (active) in test [5] (at 50.0 µM); 2% in test [6] (setting [7]); 89% (active) in test [6] (setting [8]); 90.5% (active) in test [6] (at 50.0 µM).
For the molecule `CS(=O)(=O)OCCN(CCOS(C)(=O)=O)c1ccc(C=Nc2ccc(-c3csc(-c4ccc(Br)cc4)n3)cc2)c(Cl)c1`, the growth inhibition was 0% in test [1] (setting [7]); 71% (active) in test [1] (setting [8]); 71.7% (active) in test [1] (at 50.0 µM); -4% in test [2] (setting [7]); 51% in test [2] (setting [8]); 56.2% in test [2] (at 50.0 µM). Besides, the growth inhibition in test [3] (setting [7]) was 1%; in test [3] (setting [8]), 83% (active); in test [3] (at 50.0 µM), 92.3% (active); in test [4] (setting [7]), -10%; in test [4] (setting [8]) it was 68%; in test [4] (at 50.0 µM) it was 46.3%. Further, the growth inhibition in test [5] (setting [7]) is 3%; in test [5] (setting [8]), 87% (active); in test [5] (at 50.0 µM), 80.1% (active); in test [6] (setting [7]), 0%; in test [6] (setting [8]), 76% (active); in test [6] (at 50.0 µM), 90.7% (active).
For the molecule `COc1cccc(/C=C2/Sc3scc(-c4ccccc4)[n+]3C2=O)c1O`, the growth inhibition in test [1] (setting [7]) is 14%; in test [1] (setting [8]), 20%; in test [1] (at 50.0 µM), 80.4% (active); in test [2] (setting [7]), -9%; in test [2] (setting [8]), 21%; in test [2] (at 50.0 µM), 55.6%. The growth inhibition in test [3] (setting [7]) is -5%; in test [3] (setting [8]), 23%; in test [3] (at 50.0 µM), 82.3% (active); in test [4] (setting [7]), -12%; in test [4] (setting [8]), 18%; in test [4] (at 50.0 µM), 61.8%. Moreover, the growth inhibition in test [5] (setting [7]) is -17%; in test [5] (setting [8]), 64%; in test [5] (at 50.0 µM), 93.1% (active); in test [6] (setting [7]), 12%; in test [6] (setting [8]), 66%; in test [6] (at 50.0 µM), 94.1% (active).
With `C/C=C/C=N/N(c1nnc(-c2ccccc2)c(-c2ccccc2)n1)S(=O)(=O)c1ccc(C)cc1`, the growth inhibition in test [1] (setting [7]) was 58%; in test [1] (setting [8]), 58%; in test [1] (at 50.0 µM) it was 92.2% (active); in test [2] (setting [7]), 29%; in test [2] (setting [8]), 29%; in test [2] (at 50.0 µM), 91.3% (active). For the same molecule, the growth inhibition is 36% in test [3] (setting [7]); 36% in test [3] (setting [8]); 90.1% (active) in test [3] (at 50.0 µM); 38% in test [4] (setting [7]); 38% in test [4] (setting [8]); 90% (active) in test [4] (at 50.0 µM). The growth inhibition in test [5] (setting [7]) was 52%; in test [5] (setting [8]), 52%; in test [5] (at 50.0 µM), 92.3% (active); in test [6] (setting [7]), 34%; in test [6] (setting [8]) it was 34%; in test [6] (at 50.0 µM), 91.5% (active).
As for `O=C(CC(O)c1ccccc1)Sc1ccccc1` (configuration not stated), the growth inhibition in test [1] (setting [7]) was -1%; in test [1] (setting [8]), 13%; in test [1] (at 50.0 µM) it was 72% (active); in test [2] (setting [7]), -2%; in test [2] (setting [8]), 8%; in test [2] (at 50.0 µM), 50%. Besides, the growth inhibition in test [3] (setting [7]) was 1%; in test [3] (setting [8]), 42%; in test [3] (at 50.0 µM) it was 63.1%; in test [4] (setting [7]) it was -2%; in test [4] (setting [8]), -7%; in test [4] (at 50.0 µM), -9.2%. For the same molecule, the growth inhibition in test [5] (setting [7]) is -6%; in test [5] (setting [8]), 4%; in test [5] (at 50.0 µM), 80% (active); in test [6] (setting [7]), -8%; in test [6] (setting [8]) it was 20%; in test [6] (at 50.0 µM) it was 74% (active).
For `CCOC(=O)c1c(SCC#N)n(-c2ccccc2)c(=S)n(-c2ccccc2)c1=O`, the growth inhibition was 12% in test [1] (setting [7]); 35% in test [1] (setting [8]); 80% (active) in test [1] (at 50.0 µM); -7% in test [2] (setting [7]); 39% in test [2] (setting [8]); 81.2% (active) in test [2] (at 50.0 µM). For the same molecule, the growth inhibition in test [3] (setting [7]) is -8%; in test [3] (setting [8]), 48%; in test [3] (at 50.0 µM) it was 75.3% (active); in test [4] (setting [7]), -6%; in test [4] (setting [8]) it was 77% (active); in test [4] (at 50.0 µM), 78% (active). The growth inhibition in test [5] (setting [7]) was 1%; in test [5] (setting [8]), 85% (active); in test [5] (at 50.0 µM), 88.5% (active); in test [6] (setting [7]), -11%; in test [6] (setting [8]), 81% (active); in test [6] (at 50.0 µM), 75.2% (active).
